This is an account of results in PubChem BioAssay (Tox21).

Records with an inconclusive call do not appear. Where a call stands in place of a potency, no number is given. Activity calls are given as the source filed them. Calls follow the shape of the dose curve; as a rule, active = well fitted cell-killing curve with a large enough effect in the repeat runs; inconclusive = weak or mixed curves; inactive = flat fitted curve, though single readings scatter.

A short description of this assay: qHTS assay to identify small molecule antagonists of the estrogen related receptor (ERR) signaling pathway - cell viability counter screen (AID 1224818).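 Also: viability measured after 17.5 h of compound exposure.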 Conditions: ERR reporter cell line viability counter screen; series mostly up to 46.1 µM. The essentials: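 In the same ERR cell assay, compound-treated wells (17.5 h, 37 C) were multiplexed with a fluorogenic viability reagent, CellTiter-Fluor, read after 30 min to flag cytotoxic substances.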
In general terms: qHTS replaces the single test concentration by a dilution series.
For `COC(=O)c1c(C)[nH]c(C)c1C(=O)c1ccccc1Cc1ccccc1`, the Potency entry is “inactive”.

For the compound `O=C1NC(O)=NC1(c1ccccc1)c1ccccc1`, the Potency entry is “inactive”.

Consider `CC(=O)SC1CC2=CC(=O)CC[C@]2(C)C2CC[C@@]3(C)C(CC[C@@]34CCC(=O)O4)C12` (some centres undefined), for which the Potency result was “inactive”.

With `C=C[C@H]1CN2CC[C@@H]1C[C@H]2[C@H](O)c1ccnc2ccc(OC)cc12`, the Potency result was “inactive”.

`C=C[C@H]1CN2CC[C@@H]1C[C@@H]2[C@@H](O)c1ccnc2ccc(OC)cc12`: the Potency result was “inactive”.

As for `c1ccc(C2CN3CCSC3=N2)cc1` (centres undefined), the Potency entry is “inactive”.

For the compound `Cc1ccccc1/C=C/C1=NCCN1`, the Potency entry is “inactive”.

As to `CCCc1c(-c2ccc(O)cc2)nn(-c2ccc(O)cc2)c1-c1ccc(O)cc1`, the Potency entry is “inactive”.

`CC(C)NC[C@H](O)COc1cccc2[nH]ccc12`: the Potency result is “inactive”.

Take `CCCCCCCCCCCCCCC[C@H](O)[C@H](N)CO`: the Potency result is “inactive”.

On to `CN1C2CCC1CC(OC(=O)C(CO)c1ccccc1)C2` (centres undefined), for which the Potency result was “inactive”.

`Nc1ncnc2c1ncn2[C@@H]1O[C@H](CO)C(O)[C@H]1O` (some centres undefined): the Potency result is “inactive”.

Regarding `N.N.O=C(O)C1(C(=O)O)CCC1.[Pt+2]`, the Potency result is “inactive”.

As to `COc1cc(C(O)CO)ccc1O` (centres undefined), the Potency entry is “inactive”.

As for `CCC1(O)CC2CN(CCc3c([nH]c4ccccc34)[C@@](C(=O)OC)(c3cc4c(cc3OC)N(C=O)C3[C@]45CCN4CC=C[C@@](CC)([C@@H](OC(C)=O)[C@]3(O)C(=O)OC)[C@H]45)C2)C1` (some centres undefined), the Potency entry is “inactive”.

In the case of `Clc1ccc(N2CCN(Cc3cc4ccccn4n3)CC2)cc1`, the Potency result is “inactive”.

As for `CC1=C(C(=O)O)N2C(=O)[C@@H](NC(=O)C(N)C3=CCC=CC3)[C@H]2SC1` (some centres undefined), the Potency result is “inactive”.

Turning to `O=[N+]([O-])c1ccc(CNc2nc(NCc3cccc(C(F)(F)F)c3)nc3nc[nH]c23)cc1`, the Potency entry is “inactive”.

With `COc1cc([C@@H]2c3cc4c(cc3[C@H](O)C3COC(=O)[C@@H]32)OCO4)cc(OC)c1OC` (some centres undefined), the Potency entry was “inactive”.

Consider `CN1C2CCC1CC(OC(=O)c1c[nH]c3ccccc13)C2` (centres undefined), for which the Potency entry was “inactive”.

Consider `N=C(N)c1ccc(N)cc1`, for which the Potency entry is “inactive”.

For the compound `CC(N)(Cc1ccc(O)c(O)c1)C(=O)O` (centres undefined), the Potency entry was “inactive”.

For the compound `CC(C)NC[C@H](O)COc1ccc(CC(N)=O)cc1`, the Potency result is “inactive”.

`CC(C)[C@H](NC(=O)OCc1ccccc1)C(=O)N[C@H](C=O)Cc1ccccc1`: the Potency entry is “inactive”.

As to `CN(C)CCC(c1ccc(Br)cc1)c1ccccn1` (centres undefined), the Potency result was “inactive”.

With `NCC(O)c1ccc(O)c(O)c1` (centres undefined), the Potency result was “inactive”.

On to `CCCCCCCC/C=C\CCCCCCCC(=O)NCCc1ccc(O)c(O)c1`, for which the Potency entry is “inactive”.

`COc1ccc(-c2cc(=O)c3c(O)c(OC)c(OC)cc3o2)cc1O`: the Potency result was “inactive”.

As to `COc1cc2c(cc1OC)C1CC(=O)C(CC(C)C)CN1CC2` (centres undefined), the Potency entry is “inactive”.

Regarding `CC[C@H]1OC(=O)[C@H](C)C(O[C@H]2C[C@@](C)(OC)[C@@H](O)[C@H](C)O2)[C@H](C)[C@@H](OC2O[C@H](C)C[C@H](N(C)C)[C@H]2O)[C@](C)(O)C[C@@H](C)CN(C)[C@H](C)[C@@H](O)[C@]1(C)O` (some centres undefined), the Potency result was “inactive”.

`CC(C)NC[C@H](O)COc1cccc2ccccc12`: the Potency result is “inactive”.

Consider `CCCCCCN(CCCCCC)C(=O)Cc1c(-c2ccc(F)cc2)[nH]c2ccccc12`, for which the Potency entry was “inactive”.

As to `Oc1cc(O)c2c(c1)O[C@H](c1ccc(O)c(O)c1)[C@@H](O)C2`, the Potency entry is “inactive”.

On to `Nc1ccn([C@H]2O[C@H](CO)[C@@H](O)C2(F)F)c(=O)n1`, for which the Potency entry was “inactive”.
